# Calls of active or inactive are those of the source.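 Rule for the calls, unless noted: active = inhibition above 50%; inactive = the rest.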
# Test: antimalarial activity against Dd2 strain (AID 2302;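 active = growth inhibition above 50% at the single 2 µM test dose, taken to imply half-maximal potency below 2 µM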;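 note: 0% = DMSO untreated growth and 100% = chloroquine plus artemisinin killed control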)
# Conditions: P. falciparum Dd2 in RBCs, LDH growth readout, 72 h; at 2 µM; active compounds read high
row,Structure (SMILES),growth inhibition
1,Cc1cccc2[nH]c(-c3ccc(-c4cccc(CN5CCC(CO)CC5)c4)s3)nc12,61% (active)
2,O=C(Nc1cccc(-c2nn3ccccc3c2-c2ccnc(Nc3cccc(N4CCCC4=O)c3)n2)c1)c1cc(F)ccc1F,51% (active)
3,COc1ccc(NC(=O)Nc2nc(-c3ccc(Cl)c(C)c3)cs2)cc1N1CCN(C)CC1,89% (active)
4,COc1c(C(=O)NC2CCN(Cc3ccccc3)C2)cnc2ccccc12 (stereo not given),12% (inactive)
5,COc1ccc(Cl)cc1NC(=O)Nc1ccc2c(c1)CCN(C1CCC1)CC2,19% (inactive)
6,OCCNc1nc(Nc2ccccc2)nc2ccccc12,61% (active)
7,COc1ccc2c(Nc3ccc(N4CCN(C)CC4)cc3)cc(C)nc2c1,9% (inactive)
8,O=C(N[C@H]1CCN(Cc2ccc(OCCCN3CCCCC3)cc2)C1)c1cc(Cl)cc(Cl)c1,35% (inactive)
9,COc1ccc(CNCCc2cccs2)cc1-c1ccc(OC)c(S(=O)(=O)NCCN2CCCC2)c1,19% (inactive)
10,COc1ccc(-c2ccc(NC(=O)c3cccc(C#N)c3)cc2)cc1CN1CCC(O)CC1,84% (active)
11,NCc1cccc(-c2cccc(CNC3CCN(Cc4ccccc4)CC3)c2)c1,45% (inactive)
12,CCc1nc2ccc(C(=O)OC)nc2n1Cc1ccc2oc(-c3ccccc3N)c(Br)c2c1,75% (active)
13,CO/C(=C\C=C\c1cc2cc(Cl)c(Cl)cc2[nH]1)C(=O)NCCN1CCCCC1,86% (active)
14,CCCCCCNC(=O)C1Cc2c([nH]c3ccc(Br)cc23)C2(CCN(Cc3ccccc3)CC2)N1 (stereo not given),75% (active)
15,O=c1[nH]c(NCCCCCN2CCC(c3c[nH]c4ccccc34)CC2)ncc1Cc1ccc(Cl)c(Cl)c1,8% (inactive)
16,CCn1c2ccccc2c2cc(C=NNc3cc(C)nc4ccccc34)ccc21,97% (active)
17,O=c1cc(NCCCN(Cc2cc3c(Cl)cc(Cl)cc3[nH]2)Cc2cc3c(Cl)cc(Cl)cc3[nH]2)[nH]c2ccccc12,80% (active)
18,CCc1cc(NC2CCN(C)CC2)nc(Nc2cccc(OC)c2)n1,37% (inactive)
19,CCCCOc1cc(CNCCCCCCNCc2cc(OCCCC)cc3ccccc23)c2ccccc2c1,92% (active)
20,O=C(O)c1ccc2nc(-c3ccccn3)c(-c3ccccn3)nc2c1,18% (inactive)

row,Structure (SMILES),growth inhibition
1,Cc1cccc2[nH]c(-c3ccc(-c4ccc(NC(=O)C5CCN(C)CC5)cc4)cc3)nc12,92% (active)
2,CCCc1cc(N2CCC(c3ccccc3)(N3CCCCC3)CC2)nc(Nc2ccc(OC)cc2)n1,28% (inactive)
3,c1cncc(-c2cc(N3CCc4ccccc4C3)nc(-c3ccncc3)n2)c1,100% (active)
4,CN(C)C(CNC(=O)c1cc(-c2ccncc2)c(-c2ccc(NC(=O)Nc3ccccc3)cc2)o1)c1ccccc1 (stereo not given),96% (active)
5,CN1CCCN(Cc2ccc(-c3cccc(NC(=O)c4ccc(Cl)cc4)c3)cc2)CC1,50% (active)
6,CN1CCN(CCCN(Cc2cccc(-c3ccc(CNCCc4ccccc4)cc3)c2)C(=O)c2cccs2)CC1,97% (active)
7,CNC(=O)c1cnc(Nc2ccc(N3CCN(C)CC3)cc2)nc1Nc1ccccc1OC,84% (active)
8,COc1ccc(NC(=O)/C=C/c2ccccc2Cl)cc1OCCN1CCC(c2nc3ccccc3[nH]2)CC1,16% (inactive)
9,COc1ccc2nccc(NCC3(O)CCC(NCc4ccc5c(n4)NC(=O)CS5)CC3)c2n1 (stereo not given),23% (inactive)
10,c1ccn2c(-c3ncnc(NCc4ccc5c(c4)CCO5)n3)cnc2c1,47% (inactive)
11,CCCCCCCCOc1c(OCC)cc(Cc2cnc(N)nc2N)cc1OCC,-1% (inactive)
12,Cc1ccc(NC(=O)NC2CCN(c3ccnc4cc(Cl)ccc34)CC2)cc1,47% (inactive)
13,Nc1c(C(=O)NCCCCN2CCN(c3nsc4ccccc34)CC2)sc2ccccc12,-6% (inactive)
14,COc1ccc(NC(=O)Nc2ccc(C)c(-c3ccc(C(=O)Nc4ccncc4)cc3)c2)cc1,50% (active)
15,Cc1cccc2[nH]c(-c3cccc(-c4ccc(CN5CCCC5CN)cc4)c3)nc12 (stereo not given),47% (inactive)
16,COc1cccc(CN2CCCC(COC(c3ccc(F)cc3)c3ccc(F)cc3)C2)c1O (stereo not given),100% (active)
17,COc1cc(Cc2cnc(N)nc2N)ccc1OCc1ccc(NC(C)=O)cc1,0% (inactive)
18,COc1ccc(C=NNc2ccnc3ccccc23)c2ccccc12,98% (active)
19,Cc1ccc(CNC(=O)[C@H](CC(C)C)Nc2cc(C)nc(NCc3ccccc3C)n2)cc1,35% (inactive)
20,O=C(Nc1ccc(Cn2nc(Cl)c(N3CCCNCC3)cc2=O)cc1)Nc1ccc(-c2ccccc2)cc1,36% (inactive)

# Test: HepG2 cytotoxicity, primary screen, cytotoxicity control for P. falciparum antimalarial project, cell-based, ATP luminescence (AID 2303);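 note: 0% = DMSO wells and 100% = digitonin-killed cells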
# Conditions: HepG2 viability, 24-48 h, at 10 µM, active compounds read high
row,Structure (SMILES),inhibition
1,Cc1cccc2[nH]c(-c3ccc(-c4cccc(CN5CCC(CO)CC5)c4)s3)nc12,20% (inactive)
2,O=C(Nc1cccc(-c2nn3ccccc3c2-c2ccnc(Nc3cccc(N4CCCC4=O)c3)n2)c1)c1cc(F)ccc1F,59% (active)
3,COc1ccc(NC(=O)Nc2nc(-c3ccc(Cl)c(C)c3)cs2)cc1N1CCN(C)CC1,9% (inactive)
4,COc1c(C(=O)NC2CCN(Cc3ccccc3)C2)cnc2ccccc12 (stereo not given),2% (inactive)
5,COc1ccc(Cl)cc1NC(=O)Nc1ccc2c(c1)CCN(C1CCC1)CC2,38% (inactive)
6,OCCNc1nc(Nc2ccccc2)nc2ccccc12,5% (inactive)
7,COc1ccc2c(Nc3ccc(N4CCN(C)CC4)cc3)cc(C)nc2c1,23% (inactive)
8,O=C(N[C@H]1CCN(Cc2ccc(OCCCN3CCCCC3)cc2)C1)c1cc(Cl)cc(Cl)c1,13% (inactive)
9,COc1ccc(CNCCc2cccs2)cc1-c1ccc(OC)c(S(=O)(=O)NCCN2CCCC2)c1,16% (inactive)
10,COc1ccc(-c2ccc(NC(=O)c3cccc(C#N)c3)cc2)cc1CN1CCC(O)CC1,21% (inactive)
11,NCc1cccc(-c2cccc(CNC3CCN(Cc4ccccc4)CC3)c2)c1,9% (inactive)
12,CCc1nc2ccc(C(=O)OC)nc2n1Cc1ccc2oc(-c3ccccc3N)c(Br)c2c1,8% (inactive)
13,CO/C(=C\C=C\c1cc2cc(Cl)c(Cl)cc2[nH]1)C(=O)NCCN1CCCCC1,16% (inactive)
14,CCCCCCNC(=O)C1Cc2c([nH]c3ccc(Br)cc23)C2(CCN(Cc3ccccc3)CC2)N1 (stereo not given),100% (active)
15,O=c1[nH]c(NCCCCCN2CCC(c3c[nH]c4ccccc34)CC2)ncc1Cc1ccc(Cl)c(Cl)c1,21% (inactive)
16,CCn1c2ccccc2c2cc(C=NNc3cc(C)nc4ccccc34)ccc21,19% (inactive)
17,O=c1cc(NCCCN(Cc2cc3c(Cl)cc(Cl)cc3[nH]2)Cc2cc3c(Cl)cc(Cl)cc3[nH]2)[nH]c2ccccc12,23% (inactive)
18,CCc1cc(NC2CCN(C)CC2)nc(Nc2cccc(OC)c2)n1,22% (inactive)
19,CCCCOc1cc(CNCCCCCCNCc2cc(OCCCC)cc3ccccc23)c2ccccc2c1,99% (active)
20,O=C(O)c1ccc2nc(-c3ccccn3)c(-c3ccccn3)nc2c1,3% (inactive)

row,Structure (SMILES),inhibition
1,Cc1cccc2[nH]c(-c3ccc(-c4ccc(NC(=O)C5CCN(C)CC5)cc4)cc3)nc12,28% (inactive)
2,CCCc1cc(N2CCC(c3ccccc3)(N3CCCCC3)CC2)nc(Nc2ccc(OC)cc2)n1,13% (inactive)
3,c1cncc(-c2cc(N3CCc4ccccc4C3)nc(-c3ccncc3)n2)c1,56% (active)
4,CN(C)C(CNC(=O)c1cc(-c2ccncc2)c(-c2ccc(NC(=O)Nc3ccccc3)cc2)o1)c1ccccc1 (stereo not given),19% (inactive)
5,CN1CCCN(Cc2ccc(-c3cccc(NC(=O)c4ccc(Cl)cc4)c3)cc2)CC1,34% (inactive)
6,CN1CCN(CCCN(Cc2cccc(-c3ccc(CNCCc4ccccc4)cc3)c2)C(=O)c2cccs2)CC1,86% (active)
7,CNC(=O)c1cnc(Nc2ccc(N3CCN(C)CC3)cc2)nc1Nc1ccccc1OC,8% (inactive)
8,COc1ccc(NC(=O)/C=C/c2ccccc2Cl)cc1OCCN1CCC(c2nc3ccccc3[nH]2)CC1,35% (inactive)
9,COc1ccc2nccc(NCC3(O)CCC(NCc4ccc5c(n4)NC(=O)CS5)CC3)c2n1 (stereo not given),16% (inactive)
10,c1ccn2c(-c3ncnc(NCc4ccc5c(c4)CCO5)n3)cnc2c1,12% (inactive)
11,CCCCCCCCOc1c(OCC)cc(Cc2cnc(N)nc2N)cc1OCC,25% (inactive)
12,Cc1ccc(NC(=O)NC2CCN(c3ccnc4cc(Cl)ccc34)CC2)cc1,4% (inactive)
13,Nc1c(C(=O)NCCCCN2CCN(c3nsc4ccccc34)CC2)sc2ccccc12,26% (inactive)
14,COc1ccc(NC(=O)Nc2ccc(C)c(-c3ccc(C(=O)Nc4ccncc4)cc3)c2)cc1,39% (inactive)
15,Cc1cccc2[nH]c(-c3cccc(-c4ccc(CN5CCCC5CN)cc4)c3)nc12 (stereo not given),19% (inactive)
16,COc1cccc(CN2CCCC(COC(c3ccc(F)cc3)c3ccc(F)cc3)C2)c1O (stereo not given),24% (inactive)
17,COc1cc(Cc2cnc(N)nc2N)ccc1OCc1ccc(NC(C)=O)cc1,9% (inactive)
18,COc1ccc(C=NNc2ccnc3ccccc23)c2ccccc12,27% (inactive)
19,Cc1ccc(CNC(=O)[C@H](CC(C)C)Nc2cc(C)nc(NCc3ccccc3C)n2)cc1,3% (inactive)
20,O=C(Nc1ccc(Cn2nc(Cl)c(N3CCCNCC3)cc2=O)cc1)Nc1ccc(-c2ccccc2)cc1,89% (active)

# — PubChem BioAssay
